Source: ChEMBL document CHEMBL4513216, “Probing the Open Global Health Chemical Diversity Library for Multistage-Active Starting Points for Next-Generation Antimalarials” (ACS Infect Dis, 2020)
Out of some 69,000 compounds screened, about 8,600 (12%) showed an effect of 50% or more. The list comes from a sample in which strong results are over-represented; it also holds similar structures and randomly drawn compounds.

tested on: Plasmodium berghei; experiment: Screen against P. berghei liver stage (PbLuc), transformed with Luciferase, at 10uM; assay type: functional, HepG2; settings: tested at 10 uM

SMILES | INHIBITION [%]
CS(=O)(=O)c1ccc(-c2cc(C3CC3)c(C#N)c(N)n2)cc1 | -21.2
CCN1CCOC(CNCc2ccccn2)C1 (stereo not given) | 33
Cc1[nH]/c(=N\C(=O)c2csc(NCC(C)C)n2)sc1C | 89.6
Cc1nc(CN2CCc3ncnc(C4CC4)c3CC2)cs1 | 15.9
Cc1c(NC(=O)CN2CCN(C3CCCC3)C(=O)C2)cnn1C | 7.85
COCCCC(=O)N1CCC(Nc2cccnn2)CC1 | 31.9
Cc1nccn1CCC1CCCCN1C(=O)c1ccc(N(C)C)cc1 (stereo not given) | 66.9
Cc1[nH]c2ccccc2c1-c1ccnc(NCCN2CCOCC2)n1 | 62.2
CCN1CCCC(O)(c2nc(C)c(CCOc3ccccc3Cl)s2)CC1 (stereo not given) | 28
Oc1ccc(N(CCc2ccccc2)CCn2cncn2)cc1 | 44
CO[C@@H]1CC[C@H]2[C@H]1OCCN2CCOCc1ccccc1 | 4.98
COc1ccncc1NCc1ccsc1 | 71.3
O=C1N(CC2CC2)CCCC1(O)CN1CCc2[nH]ncc2C1 (stereo not given) | 79.1
Cn1ccnc1CN1CCN(CC(O)c2ccc(F)cc2)CC1 (stereo not given) | -18
CCOCn1cc(NC(=O)C2CCN(S(C)(=O)=O)CC2)cn1 | 38.2
COc1cccc(Cc2nc3c([nH]2)CC(C)(C)CNC3=O)c1OC | 55.5
CCc1ncc2c(n1)CN(CC1CCCCO1)CC2 (stereo not given) | 9.35
Cc1n[nH]c(C)c1C1COCCN1C(=O)Cc1ccccc1F (stereo not given) | 83.4
O=C1CC2(CCN(Cc3ccncc3)C2)CN1c1ccc2c(c1)OCO2 (stereo not given) | 31.1
COc1ccc(-n2ncc(C(C)NC3CCOCC3)c2C)cc1 (stereo not given) | 23.7
CCCC1CN(CCOC)C(=O)c2cccnc2O1 (stereo not given) | 26.8
Cn1ccnc1CN1CCCC1c1noc(C2CC2)n1 (stereo not given) | 7.64

SMILES | INHIBITION [%]
Cn1cc(CC2CC(=O)N(Cc3ccc(Cl)cc3)C2=O)cn1 (stereo not given) | 8.12
Cn1c2c(ccc1=O)CC(NS(C)(=O)=O)CC2 (stereo not given) | 45.5
Cc1nc(C2CCCN(C(=O)c3sc(C)nc3C)C2)no1 (stereo not given) | 43.4
CC(C)c1noc(CCC(=O)NC(C)c2nnc3n2CCC3)n1 (stereo not given) | 20.6
c1ccc(CCN2CCc3c(ncn3C3CC3)C2)nc1 | -24.7
CN(C)c1cccc(C2CCCN2Cc2nnnn2C2CC2)c1 (stereo not given) | 26.6
Cn1ncc2c(N3CCC(F)(F)CC3)nc(-c3ccncc3)nc21 | 31
Fc1cccc2ncnc(NCCCc3ccncc3)c12 | 73
CCCn1ncc(CN(CCN(C)C)Cc2ccsc2)c1C | 57.5
CNc1cncc(C2CCCN2Cc2cccc(C)n2)n1 (stereo not given) | 45.6
COc1nc(C)c(C(=O)NCc2cc(N3CCOCC3)ncn2)s1 | 34
Cn1cccc1C(=O)N1C[C@H]2CN(Cc3cccs3)C[C@H]2C1 | 14.9
O=C1NCC(C(=O)Nc2ncc(Cc3ccccc3F)s2)N1 (stereo not given) | -17.4
Cn1cccc1C(=O)N[C@H]1CN(Cc2ccoc2)[C@@H]2CCCO[C@H]12 | 34.9
Cc1nccn1C1CCCN(C(=O)c2cccc(OCC(N)=O)c2)C1 (stereo not given) | -0.219
O=c1[nH]c2c(c(=O)n1C1CCCCC1)CCC2NCc1ccccc1 (stereo not given) | 52.1
Cc1nsc(N2CCN(CC(=O)N(C3CC3)C(C)C3CC3)CC2)n1 (stereo not given) | 22.6
O=C(Cn1ccnc1)N1C[C@@H]2CC[C@H](Oc3ccccc3)[C@@H]2C1 | 24.5
NC1(C(=O)NCC2CCCN(Cc3ccccc3F)C2)CCCC1 (stereo not given) | 42.4
CCOc1ccc(NC(=O)N2CCOC(C(N)=O)C2)cc1Cl (stereo not given) | -16.9
Cc1cc(CN2CCC(CNS(=O)(=O)c3ccc(Br)s3)CC2)c(C)o1 | 79
N#Cc1c(F)cccc1N1CCN(C(=O)Nc2nncs2)CC1 | -7.53

SMILES | INHIBITION [%]
Cc1cccc(C(=O)N2CCCCC2c2nc(C)cs2)n1 (stereo not given) | -21.9
Cc1ccsc1CN(C)C(=O)c1cc2c([nH]c1=O)CCCC2=O | -1.95
CS(=O)(=O)Nc1ccc(CNC(=O)CN2CCc3ccccc32)cc1 | 16.6
O=S(=O)(Cc1ccccc1)NCC1CCN(c2cnccn2)CC1 | -45.8
CNS(=O)(=O)c1cc(C(=O)NC2COc3ccccc32)cc(C)c1C (stereo not given) | 18.4
O=C(NCc1ccco1)[C@@H]1CCO[C@@H]2CCN(C3CCOCC3)C[C@H]21 | 11.3
O=C(NC(C(=O)Nc1cc[nH]n1)c1ccccc1)C1CCC1 (stereo not given) | 50.7
Cc1ccc2[nH]c(C(=O)N3CCCC3Cn3cccn3)cc2c1 (stereo not given) | 16.8
O=C([C@@H]1Cc2[nH]cnc2CN1Cc1cc2ccccc2o1)N1CCCC1 | -67.6
Cc1ccc(-n2nc(C)cc2N)nn1 | -24.2
O=C(NCc1cccnc1-n1cncn1)c1cncc(Br)c1 | 43.8
O[C@@H]1CN(Cc2cnccn2)C[C@H]1Oc1ccccc1 | -10.5
COc1ncccc1CNC1CCc2c(ccc(=O)n2C)C1 (stereo not given) | 60.2
Cn1nc(C#N)c2c1CN(C(=O)c1cccnc1)CCC2 | 9.3
O=c1cc(N2CCCCC2)cnn1Cc1noc(C2CCCO2)n1 (stereo not given) | -27.1
Cc1cc(-c2cnc(N3CCCCCC3)nc2-c2cccnc2C)on1 | 59.3
c1cncc(C2CC3(CCN(c4cnccn4)CC3)c3ccccc32)c1 (stereo not given) | 54.1
O=C(NCc1cc(=O)n2c(n1)CN(CC1CC1)CCC2)c1ccsc1 | 89.2
CCOc1cc(C)nc(N2CCN(C(=O)c3cscn3)CC2)n1 | 15.3
NC(=O)c1ccc(CN2CCCC(N3CCCC3)C2)cc1 (stereo not given) | -3.95
OCC1(O)CCN(c2ccnc3c(C(F)(F)F)cccc23)CC1 | 17.5
CCS(=O)(=O)NC(CCSC)C(=O)Nc1ccc(C)cc1C (stereo not given) | 31.2

SMILES | INHIBITION [%]
CC(=O)c1nn(-c2ccccc2)c(C)c1C(C)=O | 10.6
COC(=O)c1ccc(N(C)C2CCC2)nn1 | 50.1
Cc1ccccc1CN(C)C(=O)CN1CCOC(Cn2cccn2)C1 (stereo not given) | -4.16
Cc1cc(OCC(=O)N2CCCC2c2noc(C)n2)no1 (stereo not given) | 2.97
O=C(c1c[nH]nn1)N1CCCC1C1CCCCC1 (stereo not given) | 53.8
COc1cc(C)sc1C(=O)N1CCCC(n2nc(C)nc2C)C1 (stereo not given) | 48.2
CCOc1nc2cnccc2n(CC(=O)NCCc2ccccc2)c1=O | 33.9
Cn1cc(CN2Cc3cn(C)nc3C(COCC3CC3)C2)cn1 (stereo not given) | 34.6
Cc1cccc(-n2cnc(Cl)c2C(=O)O)c1 | 8.08
O=C(NCCNC1CCCC1)c1cccs1 | -0.902
COc1ccc2nc(CCNC(=O)c3cc(CC(C)C)no3)[nH]c2c1 | 55.5
COCCOc1cccc(CNC(=O)CN2CCN(C)CC2C)c1 (stereo not given) | 17.883
Cc1cnn(C2CN(Cc3nc4cc(Cl)ccc4n3C)C2)c1 | -10.6
CCCC(N)CNS(=O)(=O)Cc1cccc(C#N)c1 (stereo not given) | 39.3
CCNC(=O)c1cnc(Cc2ccc(F)cc2)s1 | 17.4
O=c1ccc2c([nH]1)CCC(NS(=O)(=O)C1CC1)C2 (stereo not given) | 32.5
CC(C)c1[nH]c2ncccc2c1CN1CCOCC1 | -21.6
CC(C)(C)c1ccc(S(=O)(=O)CCNC(=O)c2cnccn2)cc1 | 26.8
Cc1ccc(N2CCO[C@H]3CN(Cc4cnn(C)c4)C[C@H]32)nn1 | 25.6
CC(C)CCN1CCC2(CC1)NCc1ccccc1NC2=O | 25.9
Cc1noc(NC(=O)c2ccc(OC(F)(F)F)cc2)n1 | 87.6
CCO[C@@H]1CN(Cc2scnc2C)[C@@H]2CCCO[C@@H]21 | -6.39

SMILES | INHIBITION [%]
O=C(C1=COCCO1)N1CC(Oc2nc3c(C(F)(F)F)cccc3s2)C1 | 81.1
CC(=O)N1CCC2(CC1)C(=O)N(CC1CC1)c1ccccc12 | 1.56
Cc1cc(C(C)NCCN2CCC(N(C)C)CC2)c(C)s1 (stereo not given) | 46.6
CC(C)COCC1CN(C(=O)c2cscn2)Cc2ncn(C)c21 (stereo not given) | 34.9
CC(C)c1nccn1C(C)C(=O)N1CCN(c2ccccc2Cl)CC1 (stereo not given) | 64.6
CC(CO)CN(Cc1ccccc1)C(=O)c1csc(CN(C)C)n1 (stereo not given) | 13.7
Cc1occc1C(=O)N1CCC2(CCN(Cc3ccccn3)C2=O)C1 (stereo not given) | 65.7
CCCn1cc(CN2CCCC2c2nccc(CN(C)C)n2)cn1 (stereo not given) | 25.6
Cc1cc(C)c2c(OCC(=O)NC(C)C)nn(C)c2n1 | 37.1
CCOC(=O)N1CC(=O)N(CCc2ccccc2)CC(O)C1 (stereo not given) | 28.3
COc1cccc(COCC(=O)N2CCCCCC2)c1 | -51.075
Cc1ccsc1CNC1CCCc2c1cnn2C (stereo not given) | -2.19
O=S1(=O)NC2(CCCN(CCc3ccccc3)C2)COc2ccccc21 (stereo not given) | 24.2
CCS(=O)(=O)NCCCNc1ncnc2cc(F)c(F)cc12 | -30.5
COc1ccc(NC(=O)c2ccc[nH]2)c(N2CCN(C(C)=O)CC2)n1 | 6.8
CN(Cc1ccccc1)C(=O)c1nc(S(C)(=O)=O)n2ccccc12 | 52
CCc1ncc2c(n1)CN(c1cc(NC3CC3)nc(N)n1)C2 | -49.6
O=C(Nc1cccnc1)C1CCN(c2cc(-n3ccnc3)ncn2)CC1 | 31.3
CC(=O)N(Cc1noc(C)n1)C1CCN(Cc2cccc(C#N)c2)C1 (stereo not given) | -18
N#Cc1ccc(C(=O)N2CC[C@H]3[C@@H]2CCC(=O)N3c2cccnc2)cc1 | 23.9
CC(=O)N(Cc1ccsc1)c1ccccc1 | 24.2
CN(C)c1ccc(C(=O)N2CCCc3cc(OC(F)(F)F)ccc32)cn1 | 26.7
